Compounds with a hit are over-represented: about 4.9% of the library has one in this group of screens.
Platelet DG rel: modulates dense granule release in human platelets | AID 1663 | inhibition, %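 (compounds screened at 7.5 µM in platelet-rich plasma)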 | human platelet-rich plasma, SFLLRN dense granule ATP release, luminescence | hit rate 0.22% among 300,000;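 active = mean replicate score, as percent of positive control, at or above 50; inconclusive = mean below 50 but at least one replicate at or above 50; inactive = mean and every replicate below 50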
dFosB act: mouse delta FosB homodimer activation; purified delta FosB, TAMRA-CDK5 oligo fluorescence polarization; percent of positive-control signal above neutral wells; P13346; AID 493131; hit rate 0.99% among 340,000; activation, % at 25 µM;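 active = mean activation above about 17%, with every replicate also reaching it, limit read from the data, passing the limit was not always enough; inconclusive = only one of the two conditions met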
Target sequence (P13346 whole entry, looked up): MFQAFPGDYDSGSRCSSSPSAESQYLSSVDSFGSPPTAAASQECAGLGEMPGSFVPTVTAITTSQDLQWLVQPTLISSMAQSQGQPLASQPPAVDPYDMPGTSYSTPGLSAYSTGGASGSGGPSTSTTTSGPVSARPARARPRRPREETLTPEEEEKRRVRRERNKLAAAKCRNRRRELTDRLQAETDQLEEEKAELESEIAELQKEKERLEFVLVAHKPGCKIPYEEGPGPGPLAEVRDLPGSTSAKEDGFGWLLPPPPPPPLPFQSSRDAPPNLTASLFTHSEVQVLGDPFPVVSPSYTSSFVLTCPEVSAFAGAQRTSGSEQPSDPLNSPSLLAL
HSF1 inh: HSF1 inhibition; AID 2098; hit rate 0.77% among 300,000; NIH3T3-HGL HSE-luciferase, MG132-induced, luminescence 8 h; hits give low values; activity change, negative = inhibition, % at 7.5 µM (by protocol);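 active = more than half of replicate wells show activity change below -50%, luminescence cut by over half; inconclusive = some wells, but at most half, below -50%; inactive = no replicate well below -50%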;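 note: luciferase reports HSF-1 transcriptional activity via heat shock element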
HSF1 activator: increases HSF-1 driven luciferase reporter signal. NIH3T3-HGL HSF-1 luciferase reporter, MG132, 8 h; 100% = twice DMSO control signal. hit rate 1.7% among 300,000. activation, % at 9 µM. AID 504408;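 active = mean replicate activation of at least 50% with a set share of replicates each reaching 50%; inconclusive = only one of those two conditions met; inactive = mean below 50% and too few replicates reaching it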
HSP90 inh: inhibitors of HSP90 luciferase refolding in rabbit reticulocyte lysate. luciferase refolding luminescence, 3 h. inhibition, % at 5.6 µM. hit rate 0.91% among 290,000;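 active = inhibition above the screen-wide mean plus 3 SD, computed separately per campaign, cut at about 16% in these data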;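 note: inhibitors lower the luminescence because luciferase stays unfolded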
MPTP block: blocks calcium-induced mitochondrial swelling | isolated mouse mitochondria, Ca2+ swelling absorbance, 30 min | inhibition, % at 10 µM | hit rate 1.4% among 360,000 | AID 602449;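 active = inhibition of 50% or more, scaled per plate between neutral and stimulator controls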
Hits are given with their value; i = inactive; ? = inconclusive; nt = not tested or not shown.

SMILES	Platelet DG rel	dFosB act	HSF1 inh	HSF1 activator	HSP90 inh	MPTP block
NC(=O)c1nsc(C(=O)N(c2ccccc2)C(C(=O)NCC2CCCO2)c2cccs2)c1N (stereo not given)	i	i	i	72.5	i	i
CC(CCCCCCCCC(=O)O)N(CCO)C(=O)OC(C)(C)C (stereo not given)	nt	i	nt	nt	nt	i
CC(=O)c1cccc(OCc2cc(C(=O)N(C)Cc3cnccn3)no2)c1	i	i	i	i	i	i
Cc1ccc(SCc2[nH]nc3c2C(c2ccc(C)o2)C(C#N)=C(N)O3)cc1 (stereo not given)	i	i	-66	i	i	i
CCc1nnc(NC(=O)c2nn(-c3ccccc3)nc2C)s1	i	i	i	i	i	i
O=C(CNC(=O)[C@@H]1Cc2ccccc2CN1)Nc1ccc2c(c1)OCCO2	i	i	-52	i	i	i
Cc1ccc(-c2noc(-c3cccs3)n2)cc1	i	i	i	i	i	i
Cc1ccc(N2CCN(/N=C/c3ccncc3)CC2)cc1	i	i	i	i	i	i
O=S(=O)(C/C(=C/CO)S(=O)(=O)c1ccccc1)c1ccccc1	i	i	-77	i	i	i
COc1cccc(N2C(=O)N(c3ccccc3)C3CS(=O)(=O)CC32)c1 (stereo not given)	i	i	-83.8	i	i	i
CCOc1ccc2nc(COC(=O)c3cccs3)c(C(=O)c3ccccc3)[n+]([O-])c2c1	i	i	i	i	i	i
COC(=O)c1ccccc1-n1cccc1C(=O)NP(=O)(N1CCOCC1)N1CCOCC1	i	i	i	i	i	i
CCNC(=S)NNC(=O)c1cc(-c2ccccc2C)nc2ccccc12	i	i	i	i	i	i
CCn1c(=O)n(CC)c2cc(N3CCCC3)c(NC(=O)c3ccc(OC)c(Br)c3)cc21	i	i	-71	i	i	i
Cc1cccc(NC(=O)Nc2cccc(C#N)c2)n1	i	i	i	i	i	i
O=C(Nc1ccc(S(=O)(=O)N2CCCC2)cc1)c1ccc(Br)o1	i	i	i	i	i	i
COc1ccc(NC(=S)N/N=C/c2ccc(F)cc2)cc1OC	i	i	i	55	i	i
COc1ccc(NC(=O)N(C)C[C@H]2Oc3ccc(NC(=O)Cn4cnnn4)cc3C(=O)N([C@H](C)CO)C[C@@H]2C)cc1	nt	i	nt	nt	nt	i
O=C(COC(=O)c1ccc(O)cc1O)c1ccc(Cl)cc1	i	i	i	61.3	nt	i
CCCCn1c(SCCN2CCCCC2)nc2c1c(=O)n(C)c(=O)n2C	nt	nt	nt	nt	nt	i
CC(=O)Nc1ccc(S(=O)(=O)Nc2cccc3cccnc23)cc1	i	i	i	i	i	i
CC(=O)c1ccc(NC(=O)C2C3C=CC(O3)C2C(=O)O)cc1 (stereo not given)	i	i	i	58	i	i
Cc1ccccc1OCC(=O)Nc1ccncc1	i	i	i	i	i	i
CC(NC(=O)/C(=C/c1ccc(OC(F)F)cc1)c1ccccc1)c1ccccc1 (stereo not given)	i	i	i	i	i	i
S=C(NCCc1ccccn1)Nc1cccc(Cl)c1	i	i	i	i	i	i
SMILES	Platelet DG rel	dFosB act	HSF1 inh	HSF1 activator	HSP90 inh	MPTP block
CCOc1cc(C(c2c(C)[nH][nH]c2=O)c2c(C)[nH][nH]c2=O)cc(Br)c1OC	i	i	-69	i	i	i
Cc1ccc(S(=O)(=O)Nc2cccnc2)c(C)c1C	i	i	-82.9	i	i	i
N#Cc1cc(Cl)c(NCC2CCCO2)cc1C#N (stereo not given)	i	i	i	89	i	i
COc1cccc(Nc2nc(Nc3ccc(Cl)c(C(=O)O)c3)nc(C)c2[N+](=O)[O-])c1	nt	i	nt	nt	nt	i
CCOc1ccc(NC(=S)N(Cc2ccc(Cl)cc2)Cc2ccco2)cc1	i	i	i	176.2	i	i
COc1cc2c(cc1OC)-c1cc(NC3CCCCCCC3)nc(=O)n1CC2	135	i	i	i	i	i
NC(=S)Nc1ccc(Cl)c(Cl)c1	i	i	i	i	i	i
Cc1cnc(NC(=O)c2cc3ccccc3o2)s1	i	i	i	i	38	i
COc1cccc(COC(=O)c2ccc3c(c2)NC(=O)C(C)S3)c1OC (stereo not given)	i	i	-77.5	i	nt	i
Cc1nc2c(N)nn(C)c2nc1C	nt	nt	nt	nt	nt	i

Screening results as filed in PubChem.
